In all, about 330,000 compounds went through this assay and about 4,600 (1.4%) were called active. What follows is part of a selection rich in actives, with near analogues and random picks from the rest. Values without a mark were called inactive.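 How the source made its calls: active means inhibition of 40% or more at the single tested concentration; inactive means the rest.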
assay: wild-type TIM10 yeast growth inhibition – luminescence, uHTS, counter-screen for tim10-1 yeast inhibitor project, primary screen (AID 463195);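 further: wild-type TIM10 isogenic control strain grown at permissive 25 °C; 0% = DMSO yeast wells and 100% = minimal medium wells without yeast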; settings: S. cerevisiae TIM10 strain growth, BacTiter-Glo luminescence, 24 h; at 10 µM; active compounds read high

Row | SMILES | inhibition
1 | O=C(NC(=S)Nc1cccc2c(O)cccc12)c1cccc(Br)c1 | 20.4%
2 | COc1cc(C=NNC(=O)c2cccnc2)ccc1OC(=O)c1ccccc1F | 7.06%
3 | CC(C)[C@@H](C(=O)O)N(Cc1cccc(CN([C@H](C(=O)O)C(C)C)S(C)(=O)=O)c1)S(C)(=O)=O | 10.1%
4 | O=C(Nc1nnc(CCOCCOCCc2nnc(NC(=O)c3ccco3)s2)s1)c1ccco1 | -7.13%
5 | Cc1cccc(C2=N/C(=C/c3cccs3)C(=O)O2)c1 | 41.4% (active)
6 | CCOC(=O)c1cc2c(=O)[nH]c(C(Cl)(Cl)Cl)nc2o1 | 1.82%
7 | O=C1CC(N2CCN(c3ccc(F)cc3)CC2)C(=O)N1c1ccccc1 (centres undefined) | -7.52%
8 | CC1CC(=S)Nc2ccccc2N1Cc1ccccc1 (centres undefined) | 46.2% (active)
9 | Cn1c(-c2sc3cc(C(F)(F)F)cnc3c2-c2ccccc2)n[nH]c1=S | -3.83%
10 | Cc1cc(C(C)(C)C)cc(C)c1N | -4.47%
11 | c1ccc(-c2nc(NCc3ccco3)c3ccccc3n2)cc1 | 49.9% (active)
12 | CC(=O)c1c(C)n([O-])c2ccccc2[n+]1=O | -2.57%
13 | COC(=O)c1cc(=O)n(-c2c(Cl)cc(C(F)(F)F)cc2Cl)[nH]1 | -4.96%
14 | O=C(Nc1nc(-c2ccco2)c(-c2ccco2)s1)c1ccco1 | 40.3% (active)
15 | CCCCC1(C(=O)OCC)NC(c2ccc(O)cc2)C2C(=O)N(c3ccccc3)C(=O)C21 (centres undefined) | 58.8% (active)
16 | O=C(Cn1nc(CNc2ccc(Cl)cc2)[n+]2c1CCCCC2)c1ccc(Cl)cc1 | -4.18%
17 | O=S(=O)(c1ccccc1)N(Cc1cccc(F)c1)c1ccccc1 | 3.1%
18 | CC(C)(C)c1cc(C(=O)N/N=C/c2ccc([N+](=O)[O-])s2)n[nH]1 | 22%
19 | COC(=O)CNc1nc(Cl)nc(N2CCC(C)CC2)n1 | -3.85%
20 | COC(=O)c1ccc(COc2cc([N+](=O)[O-])cc3cccnc23)cc1 | -32.2%

Row | SMILES | inhibition
21 | COc1ccc([N+](=O)[O-])cc1-c1nc2ccccc2nc1-c1ccccc1 | 12.2%
22 | Cc1ccc2nc(-c3ccc(Br)cc3)cn2c1 | 40.3% (active)
23 | CCN1CCN(c2ccc(NC(=O)c3cnccn3)cc2)CC1 | -4.6%
24 | O=C(N/N=C/c1ccc(O)c(O)c1)C1c2ccccc2Oc2ccccc21 | -9.32%
25 | CC(C)Oc1c(Br)cc(Br)cc1/C=N/NC(N)=S | 51.7% (active)
26 | N/C(=N\OC(=O)CCc1ccccc1)c1cccnc1 | -2.8%
27 | CSc1nnc2ccc(-c3ccc(C)cc3)nn12 | 7.14%
28 | CC1CCN(Cc2nc3c(c(=O)n(C)c(=O)n3C)n2CCc2ccccc2)CC1 | 3.96%
29 | CCN(CC(=O)NC(C)C)C(=O)c1cc(S(=O)(=O)N2CCCCC2)ccc1N1CCCCC1 | -4.18%
30 | Cn1c(CNC(=O)c2ccco2)nnc1SCC(=O)N1CCN(c2ccccc2)CC1 | 2.03%
31 | C=CCNC(=S)NNC(=O)c1ccc(Br)o1 | -5.99%
32 | CN(CC(=O)Nc1ccc(OC(F)F)cc1)S(=O)(=O)/C=C/c1ccccc1 | 15.2%
33 | CSc1ccc(CN(C)CC(=O)NCc2ccc(F)cc2)cc1 | -1.15%
34 | N/C(Cc1ccc([N+](=O)[O-])cc1)=N\OC(=O)COc1ccc2ccccc2c1 | 44.4% (active)
35 | CC(Sc1nnc2c(n1)C1CCC2(C)C1(C)C)C(=O)Nc1ccccc1 (centres undefined) | 14.6%
36 | CC(=O)Nc1ccc(S(=O)(=O)N(C)CC(=O)NCCC2=CCCCC2)cc1 | 3.82%
37 | Cc1ccc(NC(=S)N/N=C2/CCCc3c(C)cc(C)cc32)cc1 | -3.6%
38 | Cc1ccc(F)cc1NC(=O)N1CCCN(c2ccc(C(F)(F)F)cn2)CC1 | 21.2%
39 | Cc1cc(=O)n2nc(N3CCCC(C(=O)N4CCN(C)CC4)C3)sc2n1 (centres undefined) | 2.79%
40 | CCOC(=O)C(CCOc1cccc(CC)c1)C(=O)OCC | 9.43%

Row | SMILES | inhibition
41 | O=C1Oc2ccccc2C(=O)/C1=C/c1ccccc1O | 61.4% (active)
42 | COc1ccccc1C1=Nc2cccc3cccc(c23)N1 | 8.32%
43 | Cc1ccc(-c2nc(COC(=O)c3c(C)noc3C)cs2)cc1 | 1.5%
44 | Cc1cc(-c2ccccc2)nc(N2CCC(C(=O)NC34CC5CC(CC(C5)C3)C4)CC2)n1 | 19.8%
45 | Cn1cccc1Cc1nnc(SCC(=O)NCCc2ccccc2)n1-c1ccc(F)cc1 | 10.2%
46 | COc1cccc(NC(=O)COC(=O)CCOc2ccccc2OC)c1 | 30%
47 | COc1ccc(CCNC(=O)COC(=O)Cc2cccc(F)c2)cc1 | 7.57%
48 | C=CCO/N=C(\C)c1c(O)c(C)c(-c2ccccc2)n(-c2ccccc2)c1=O | 30.7%
49 | COc1ccc(OC)c(C(=O)c2ccc(C(=O)N3CCN(Cc4csc(C)n4)CC3)cc2)c1 | -9.33%
50 | Cc1ccc(Cl)cc1NC(=O)C1CCCN(c2cnccn2)C1 (centres undefined) | 5.02%
51 | COc1cccc(NC(=O)C(=O)c2cn(CC(=O)N3CCOCC3)c3ccccc23)c1 | 11.5%
52 | Cc1c(C(=O)OC(C)C)sc(NC(=O)c2cccnc2)c1C#N | 6.36%
53 | O=C(CNC(=O)c1cccnc1)N/N=C/c1cc(Br)c(O)c(Br)c1 | -19.5%
54 | Cc1c(C)c(C)c(S(=O)(=O)NCCc2ccccn2)c(C)c1C | 7.03%
55 | O=C(NOCc1ccccc1)c1cccc([N+](=O)[O-])c1 | 0.85%
56 | C=CC1C(OC2OC(CO)C(O)C(O)C2O)OC=C(C(=O)OC)C1CC1CC(=O)CC(CC(=O)CCc2ccc(O)cc2)O1 (centres undefined) | -2.71%
57 | Cc1ccccc1-c1nc(C#N)c(NCc2ccco2)o1 | 46.8% (active)
58 | Cc1ccc(C(=O)COc2cccc(NC(=O)c3ccco3)c2)cc1 | 54% (active)
59 | Cc1cc(N=Nc2ccc3ccccc3c2)ccc1O | 74.2% (active)

— PubChem BioAssay AID463195 (Sanford-Burnham Center for Chemical Genomics, 2010)
